Test results reported in PubChem BioAssay (NCI).
This is part of a sample that, as a whole, favours compounds with a hit. Of some 79,000 tested, about 15% had one in any assay. The source made the active and inactive calls. Cut-off read from the data, not from the text of the source: active = growth inhibition above about 70%; inactive = the rest.

Assays:
[1] = NCI Yeast Anticancer Drug Screen. Data for the rad52 strain (AID 147);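 note: 0% = growth of vehicle-treated control cultures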; details: S. cerevisiae rad52 mutant growth inhibition, active compounds read high
Procedure, shortened: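 The repair-mutant yeast strain was incubated with compounds, then growth was read and inhibition derived relative to vehicle.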

[2] = NCI Yeast Anticancer Drug Screen. Data for the wt1 strain (AID 149);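 note: 0% = growth of vehicle-treated wt1 cultures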; details: S. cerevisiae wt1 strain (SPY 50644) growth inhibition, active compounds read high
Procedure, shortened: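 wt1 yeast, compound-treated; % growth inhibition vs vehicle control.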

[3] = NCI Yeast Anticancer Drug Screen. Data for the rad50EPP+ strain (AID 151);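 note: 0% = growth of vehicle-treated control cultures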; details: S. cerevisiae rad50 mutant strain, active compounds read high
Procedure, shortened: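 Vehicle-normalised growth inhibition; rad50EPP+ yeast strain, altered in DNA damage repair, compound-treated.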

[4] = NCI Yeast Anticancer Drug Screen. Data for the mgt1 strain (AID 153); details: S. cerevisiae mgt1 mutant growth inhibition, active compounds read high
Procedure, shortened: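 Vehicle-normalized growth inhibition is determined in mgt1 yeast, a strain selected for a defined alteration in DNA repair or cell cycle control.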

[5] = NCI Yeast Anticancer Drug Screen. Data for the rad50 strain (AID 155);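 note: 0% = growth of vehicle-only cultures of the same strain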; details: S. cerevisiae rad50 strain growth inhibition, active compounds read high
Procedure, shortened: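 Genetically altered yeast (DNA repair pathway); compound treatment; growth inhibition vs vehicle ctrl.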

[6] = NCI Yeast Anticancer Drug Screen. Data for the mec2-1 strain (AID 157); details: S. cerevisiae mec2-1 strain, active compounds read high
Procedure, shortened: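 Mutant yeast (mec2-1) grown with compound; growth inhibition relative to vehicle control reported.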

[7] = NCI Yeast Anticancer Drug Screen. Data for the rad14 strain (AID 159);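 note: 0% = growth of vehicle-treated control cultures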; details: S. cerevisiae rad14 strain growth inhibition, active compounds read high
Procedure, shortened: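 Test compounds were applied to a repair-deficient yeast strain. Its growth was then compared with that of cultures given vehicle alone, and inhibition was expressed relative to those controls.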

[8] = NCI Yeast Anticancer Drug Screen. Data for the sgs1 mgt1 strain (AID 161);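 note: 0% = growth of cultures given vehicle only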; details: S. cerevisiae sgs1 mgt1 strain, active compounds read high
Procedure, shortened: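 Growth of a repair-deficient yeast mutant was monitored after compound treatment and expressed as inhibition relative to vehicle-treated cultures.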

[9] = NCI Yeast Anticancer Drug Screen. Data for the CLN2oe strain (AID 163);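 note: 0% = growth of vehicle-only control cultures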; details: S. cerevisiae CLN2oe strain, active compounds read high
Procedure, shortened: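 Compounds are applied to yeast harbouring a defined cell-cycle control change; reduced growth compared with vehicle-treated controls gives the value.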

[10] = NCI Yeast Anticancer Drug Screen. Data for the cln2 rad14 strain (AID 165);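 note: 0% = growth equal to vehicle treated cultures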; details: S. cerevisiae cln2 rad14 strain, active compounds read high
Procedure, shortened: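 Readout is yeast growth inhibition versus vehicle-treated controls, using a strain with cln2 and rad14 alterations exposed to compound.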

[11] = NCI Yeast Anticancer Drug Screen. Data for the bub3 strain (AID 167); details: S. cerevisiae bub3 mutant strain, active compounds read high
Procedure, shortened: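 Yeast carrying a defined mutation is treated with each compound, and growth is compared with that of vehicle-exposed cells to give inhibition.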

[12] = NCI Yeast Anticancer Drug Screen. Data for the wt2 strain (AID 169);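 note: 0% = growth of vehicle-treated yeast cultures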; details: S. cerevisiae wt2 strain growth inhibition, active compounds read high
Procedure, shortened: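 Against vehicle-treated controls, the growth of yeast exposed to each compound was compared, and the inhibition was recorded.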

[13] = NCI Yeast Anticancer Drug Screen. Data for the mlh1 strain (AID 171);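 note: 0% = growth of vehicle-treated control cultures of the same strain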; details: S. cerevisiae mlh1 strain growth inhibition, active compounds read high
Procedure, shortened: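 Measured: yeast growth. Reference: vehicle-treated controls. Organism: strain with a defined alteration affecting DNA damage repair or cell cycle control, treated with compound.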

[14] = NCI Yeast Anticancer Drug Screen. Data for the mlh1 rad18 strain (AID 175); details: S. cerevisiae mlh1 rad18 strain growth inhibition, active compounds read high
Procedure, shortened: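 Genetically defined yeast (DNA repair-deficient) exposed to compounds; growth inhibition determined relative to vehicle.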

[15] = NCI Yeast Anticancer Drug Screen. Data for the sgs1 strain (AID 173);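 note: 0% = growth of vehicle-only control cultures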; details: S. cerevisiae sgs1 mutant, active compounds read high
Procedure, shortened: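 Each compound was added to cultures of the altered yeast strain. Growth was recorded, and inhibition was derived by comparison with vehicle controls.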

[16] = at 5.0 µM (retest, dose inferred, filed as 0.5)
[17] = at 50.0 µM (retest, dose inferred, filed as 5.0)

Measured: growth inhibition

CO[C@@]12[C@H](COC(N)=O)C3=C(C(=O)C(C)=C(N)C3=O)N1C[C@@H]1N[C@@H]12
active: [1]; at 33.0 µM 83% | [1]; at 100.0 µM 92% | [3]; at 100.0 µM 83% | [4]; at 100.0 µM 79% | [5]; at 33.0 µM 76% | [5]; [17] 72% | [5]; at 100.0 µM 91% | [6]; at 33.0 µM 74% | [6]; [17] 80% | [6]; at 100.0 µM 91% | [7]; at 33.0 µM 76% | [7]; at 100.0 µM 89% | [9]; at 100.0 µM 85% | [12]; at 100.0 µM 86% | [13]; at 100.0 µM 84% | [14]; [16] 72% | [14]; [17] 92% | [14]; at 50.0 µM 71.7%
inactive: [1]; at 1.2 µM 7% | [1]; at 3.7 µM 19% | [1]; at 11.0 µM 55% | [2]; at 1.2 µM 1% | [2]; at 3.7 µM 2% | [2]; at 11.0 µM 9% | [2]; at 33.0 µM 30% | [2]; at 100.0 µM 62% | [3]; at 1.2 µM -4% | [3]; at 3.7 µM 5% | [3]; at 11.0 µM 25% | [3]; at 33.0 µM 63% | [4]; at 1.2 µM -2% | [4]; at 3.7 µM 2% | [4]; at 11.0 µM 11% | [4]; at 33.0 µM 33% | [5]; at 1.2 µM 1% | [5]; at 3.7 µM 14% | [5]; [16] 23% | [5]; at 11.0 µM 38% | [5]; at 50.0 µM 65.3% | [6]; at 1.2 µM 1% | [6]; at 3.7 µM 13% | [6]; [16] 25% | [6]; at 11.0 µM 29% | [6]; at 50.0 µM 63.9% | [7]; at 1.2 µM 6% | [7]; at 3.7 µM 17% | [7]; at 11.0 µM 39% | [8]; [16] 22% | [8]; [17] 68% | [8]; at 50.0 µM 50.8% | [9]; at 1.2 µM -3% | [9]; at 3.7 µM 0% | [9]; at 11.0 µM 7% | [9]; at 33.0 µM 38% | [10]; [16] 7% | [10]; [17] 57% | [10]; at 50.0 µM 48.8% | [11]; at 1.2 µM 1% | [11]; at 3.7 µM 3% | [11]; [16] 29% | [11]; at 11.0 µM 7% | [11]; at 33.0 µM 26% | [11]; [17] 49% | [11]; at 50.0 µM 25.4% | [11]; at 100.0 µM 67% | [12]; at 1.2 µM -1% | [12]; at 3.7 µM 4% | [12]; at 11.0 µM 15% | [12]; at 33.0 µM 51% | [13]; at 1.2 µM 1% | [13]; at 3.7 µM 7% | [13]; at 11.0 µM 21% | [13]; at 33.0 µM 55%

Nc1ccc(S(=O)(=O)Nc2ccc(Nc3c4ccccc4nc4ccccc34)cc2)cc1
inactive: [1]; at 1.2 µM 21% | [1]; at 3.7 µM 69% | [2]; at 1.2 µM 2% | [2]; at 3.7 µM 19% | [2]; at 11.0 µM 18% | [2]; at 33.0 µM 18% | [2]; at 100.0 µM 43% | [3]; at 1.2 µM 8% | [3]; at 3.7 µM 56% | [4]; at 1.2 µM 4% | [4]; at 3.7 µM 4% | [4]; at 11.0 µM 3% | [4]; at 33.0 µM 13% | [4]; at 100.0 µM 50% | [5]; at 1.2 µM 22% | [5]; at 3.7 µM 66% | [5]; [16] 59% | [6]; at 1.2 µM 0% | [6]; at 3.7 µM 11% | [6]; [16] -24% | [6]; at 11.0 µM 6% | [6]; at 33.0 µM 19% | [6]; [17] 31% | [6]; at 50.0 µM 57.4% | [7]; at 1.2 µM 7% | [7]; at 3.7 µM 18% | [7]; at 11.0 µM 14% | [7]; at 33.0 µM 25% | [7]; at 100.0 µM 58% | [8]; [16] -7% | [8]; [17] 19% | [8]; at 50.0 µM 21% | [9]; at 1.2 µM -29% | [9]; at 3.7 µM -5% | [9]; at 11.0 µM -15% | [9]; at 33.0 µM 4% | [9]; at 100.0 µM 33% | [10]; [16] -3% | [10]; [17] 7% | [10]; at 50.0 µM 13.8% | [11]; at 1.2 µM 8% | [11]; at 3.7 µM 31% | [11]; [16] -18% | [11]; at 11.0 µM 15% | [11]; at 33.0 µM 4% | [11]; [17] -4% | [11]; at 50.0 µM -22.1% | [11]; at 100.0 µM 39% | [12]; at 1.2 µM -42% | [12]; at 3.7 µM -39% | [12]; at 11.0 µM -38% | [12]; at 33.0 µM -30% | [12]; at 100.0 µM 60% | [13]; at 1.2 µM 4% | [13]; at 3.7 µM 24% | [13]; at 11.0 µM 23% | [13]; at 33.0 µM 24% | [13]; at 100.0 µM 60% | [15]; at 1.2 µM 8% | [15]; at 3.7 µM 17% | [15]; at 11.0 µM 24% | [15]; at 33.0 µM 43% | [14]; [16] 0% | [14]; [17] 19%
active: [1]; at 11.0 µM 88% | [1]; at 33.0 µM 93% | [1]; at 100.0 µM 95% | [3]; at 11.0 µM 77% | [3]; at 33.0 µM 76% | [3]; at 100.0 µM 79% | [5]; at 11.0 µM 86% | [5]; at 33.0 µM 93% | [5]; [17] 87% | [5]; at 50.0 µM 79.1% | [5]; at 100.0 µM 94% | [6]; at 100.0 µM 77% | [15]; at 100.0 µM 79%
